Measurements from PubChem BioAssay.
Unmarked numbers belong to inactive results. Active and inactive are the calls of the source.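 How the source made its calls, unless noted: active means mean inhibition above 46.68%, the untreated control wells mean plus 3 SD; inactive means the rest.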

biological target: Nuclear receptor coactivator 1 (Homo sapiens) (UniProt Q15788); test: SRC1 coactivator transcriptional activity inhibitors, confirmation, cell-based, luminescence, quadruplicate (AID 588820); conditions: HEK293 GAL4-SRC1 luciferase reporter, at 3.6 µM, stronger effect = higher value;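 further: 0% = DMSO wells and 100% = gossypol 36 µM treated wells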
Sequence (Q15788 whole entry, looked up, the tested form may be a part): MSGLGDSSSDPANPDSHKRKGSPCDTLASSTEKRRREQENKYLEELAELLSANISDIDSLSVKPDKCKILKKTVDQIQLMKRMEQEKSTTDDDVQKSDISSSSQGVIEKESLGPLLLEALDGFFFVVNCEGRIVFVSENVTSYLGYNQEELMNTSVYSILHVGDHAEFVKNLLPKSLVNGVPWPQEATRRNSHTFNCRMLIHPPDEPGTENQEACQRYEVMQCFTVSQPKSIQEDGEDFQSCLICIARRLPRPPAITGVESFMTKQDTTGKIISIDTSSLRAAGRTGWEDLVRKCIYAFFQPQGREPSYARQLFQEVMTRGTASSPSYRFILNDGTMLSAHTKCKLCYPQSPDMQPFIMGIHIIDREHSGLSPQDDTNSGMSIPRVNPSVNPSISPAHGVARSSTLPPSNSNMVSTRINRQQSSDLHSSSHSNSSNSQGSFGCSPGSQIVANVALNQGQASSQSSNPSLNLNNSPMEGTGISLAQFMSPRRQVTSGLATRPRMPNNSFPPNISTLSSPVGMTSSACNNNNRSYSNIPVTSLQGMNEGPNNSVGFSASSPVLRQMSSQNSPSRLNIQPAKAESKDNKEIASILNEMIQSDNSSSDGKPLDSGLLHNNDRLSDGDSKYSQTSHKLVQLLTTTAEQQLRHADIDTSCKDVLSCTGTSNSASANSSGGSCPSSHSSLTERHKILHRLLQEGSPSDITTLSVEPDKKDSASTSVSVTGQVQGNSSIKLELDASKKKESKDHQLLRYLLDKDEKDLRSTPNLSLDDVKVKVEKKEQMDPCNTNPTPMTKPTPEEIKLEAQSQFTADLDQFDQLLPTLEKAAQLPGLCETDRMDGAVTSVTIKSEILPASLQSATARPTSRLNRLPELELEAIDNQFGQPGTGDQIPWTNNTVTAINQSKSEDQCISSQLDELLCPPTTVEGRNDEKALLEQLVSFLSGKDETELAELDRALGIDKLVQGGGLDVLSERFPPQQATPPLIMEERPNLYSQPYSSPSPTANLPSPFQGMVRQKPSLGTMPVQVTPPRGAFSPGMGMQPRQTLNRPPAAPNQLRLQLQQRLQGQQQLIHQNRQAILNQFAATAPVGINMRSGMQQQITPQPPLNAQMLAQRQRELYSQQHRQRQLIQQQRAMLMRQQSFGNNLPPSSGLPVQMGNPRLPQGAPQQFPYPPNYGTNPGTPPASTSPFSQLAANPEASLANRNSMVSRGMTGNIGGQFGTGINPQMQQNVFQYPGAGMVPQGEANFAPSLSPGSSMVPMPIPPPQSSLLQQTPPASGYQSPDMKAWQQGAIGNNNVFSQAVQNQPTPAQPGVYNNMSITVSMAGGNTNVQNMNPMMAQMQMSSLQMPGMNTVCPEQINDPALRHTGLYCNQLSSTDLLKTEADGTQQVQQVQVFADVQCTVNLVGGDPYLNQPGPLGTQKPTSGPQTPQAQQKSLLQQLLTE

| SMILES | inhibition |
| --- | --- |
| CC(=O)c1cccc(NC(=O)c2ccc(CN3CCc4ccccc4C3)cc2)c1 | -1.99% |
| CC(=O)Nc1sc2c(c1-c1nc3ccccc3s1)CCN(C(C)C)C2 | -147% |
| Cc1nn(-c2ccccc2)c(N2CCCC2)c1/C=N/NC(=O)c1cc(-c2cccnc2)nc2ccccc12 | -42.9% |
| O=C(O)CC1S/C(=N\N=C2CCCCCC2)N(c2ccccc2)C1=O (stereo not given) | -22.2% |
| CCOC(=O)Cc1csc(SCC(=O)c2c(N)n(CC(C)C)c(=O)n(C)c2=O)n1 | -7.3% |
| CC(C)Oc1ccccc1NC(=O)CSc1nc2ccccc2c(=O)n1C | -5.84% |
| Cc1cccc(C)c1NC(=O)CN(C)CC(=O)Nc1ccc(F)c(Cl)c1 | 4.35% |
| CCOC(=O)c1c(NC(=O)COc2ccccc2C#N)sc2c1CC(C)(C)NC2(C)C | -41.5% |
| COc1cc(-c2cc3nc(NCc4cccs4)ccn3n2)cc(OC)c1OC | -21.6% |
| CCc1ccc(NC(=O)c2ccc(F)c(S(=O)(=O)N(CC)c3ccccc3)c2)cc1 | 3.58% |
| COc1ccccc1CN(Cc1nc2ccccc2c(=O)[nH]1)S(=O)(=O)c1ccc2ccccc2c1 | -20.3% |
| COc1ccc2cc(/C=N/NC(=O)c3ccc(CN(c4ccc(C)c(C)c4)S(C)(=O)=O)cc3)c(Cl)nc2c1 | -4.08% |
| Cc1cc(C)n(-c2ccc(C(=O)Nc3ccc(S(=O)(=O)NCc4ccco4)cc3)cc2)n1 | -5.13% |
| COc1ccc(Cl)cc1NC(=O)CN(C)C(=O)c1ccc(COc2ccccc2)cc1 | -31.4% |
| CCOC(=O)C1=C[C@@H](CC)N(S(=O)(=O)c2ccc([N+](=O)[O-])cc2)[C@H]1c1ccccc1 | -2.32% |
| Cc1ccccc1CN1CCC(Oc2ccc(C(=O)NCc3ccccn3)cc2)CC1 | -15.8% |
| O=C(Nc1ccncc1)c1cccc(S(=O)(=O)N2CCc3ccccc32)c1 | -21.8% |
| CCCCCCn1nc(C(=O)OCC(=O)c2c(N)n(C)c(=O)n(C)c2=O)c2ccccc2c1=O | -6.84% |
| O=C(CN1C(=O)COc2ccccc21)Nc1ccccc1F | -26% |
| COc1cccc(/C=N/NC(=O)CSc2ccccc2C)c1O | -0.52% |

| SMILES | inhibition |
| --- | --- |
| Cc1ccc(S(=O)(=O)N(C)c2ccc(C(=O)N3CCN(Cc4ccc5c(c4)OCO5)CC3)cc2)cc1 | 9.2% |
| Cc1ccccc1C(OCC(O)CN1CCN(CCO)CC1)c1ccccc1 (stereo not given) | -13.1% |
| CC(NC(=O)COC(=O)c1cccs1)c1ccccc1 (stereo not given) | 15.5% |
| COc1ccc(OC)c(/C=N/NC(=O)c2cc3c(OC)cccc3[nH]2)c1 | -19.2% |
| COc1ccc(-n2cc(-c3ccccc3)c3c(N4CCOCC4)ncnc32)cc1 | -50.7% |
| COc1ccccc1CNC(=O)C(=O)NCCC1CCCCN1S(=O)(=O)c1ccc(C)cc1 (stereo not given) | 26.4% |
| CSc1ccc(CN2CCN(Cc3ccc([N+](=O)[O-])cc3)CC2)cc1 | -10.7% |
| CCN(C(=O)CN1C(=O)S/C(=C\c2cccc(Cl)c2)C1=O)C1CCS(=O)(=O)C1 (stereo not given) | 4.59% |
| CCCCC(=O)NC(c1ccc(N(CC)CC)cc1)c1ccc2cccnc2c1O (stereo not given) | 69.3% (active) |
| COc1cc(/C=N/NC(=O)NC23CC4CC(CC(C4)C2)C3)ccc1OCC(N)=O | -24.7% |
| CN(Cc1cccs1)C(=O)CN1CCN(S(=O)(=O)c2ccc3c(c2)OCCCO3)CC1 | -16.6% |
| COc1ccc(-c2cc(=O)oc3c(C)c(O)c(CN(C)C)cc23)cc1 | 17.5% |
| O=C(c1cc(COc2c(F)cccc2F)on1)N1CCC(c2ccncc2)CC1 | -8.98% |
| COc1cc(/C=C/C(=O)Nc2ccc3nc4n(c(=O)c3c2)CCCC4)cc(OC)c1OC | -22.6% |
| COc1cc(C(=O)NCCOc2cc(C)ccc2C(C)C)cc(OC)c1OC | -14.4% |
| CCOC(=O)c1[nH]c(C)c(C(=O)OCc2ccc(C)cc2)c1C | 4.43% |
| COC(=O)c1ccc(C(=O)N2CCCC(Nc3ccc(F)c(F)c3)C2)cc1 (stereo not given) | -59.6% |
| CN(C)c1ccncc1C(=O)Nc1ccc(F)cc1F | -3.76% |
| CSc1sc(C(=O)NC(=O)NCc2cccnc2)c(C)c1-c1ccon1 | 3.32% |
| COc1cc(OC)c(OC)cc1/C=C1\CC(C)C/C(=C\c2cc(OC)c(OC)cc2OC)C1=O (stereo not given) | -33.6% |

system: not listed separately; test: VP16 transactivation inhibitors, counter-screen for SRC1 inhibitor project, cell-based, luminescence, high throughput (AID 588824; in the data active means inhibition above about 25%); conditions: cell-based VP16 transactivation luciferase luminescence; at 3.6 µM; stronger effect = higher value

| SMILES | inhibition |
| --- | --- |
| CC(=O)c1cccc(NC(=O)c2ccc(CN3CCc4ccccc4C3)cc2)c1 | 9.39% |
| CC(=O)Nc1sc2c(c1-c1nc3ccccc3s1)CCN(C(C)C)C2 | 59.3% (active) |
| Cc1nn(-c2ccccc2)c(N2CCCC2)c1/C=N/NC(=O)c1cc(-c2cccnc2)nc2ccccc12 | -7.83% |
| O=C(O)CC1S/C(=N\N=C2CCCCCC2)N(c2ccccc2)C1=O (stereo not given) | -9.41% |
| CCOC(=O)Cc1csc(SCC(=O)c2c(N)n(CC(C)C)c(=O)n(C)c2=O)n1 | 26.3% (active) |
| CC(C)Oc1ccccc1NC(=O)CSc1nc2ccccc2c(=O)n1C | 13.4% |
| Cc1cccc(C)c1NC(=O)CN(C)CC(=O)Nc1ccc(F)c(Cl)c1 | 11.2% |
| CCOC(=O)c1c(NC(=O)COc2ccccc2C#N)sc2c1CC(C)(C)NC2(C)C | -13.1% |
| COc1cc(-c2cc3nc(NCc4cccs4)ccn3n2)cc(OC)c1OC | 6.25% |
| CCc1ccc(NC(=O)c2ccc(F)c(S(=O)(=O)N(CC)c3ccccc3)c2)cc1 | 13.5% |
| COc1ccccc1CN(Cc1nc2ccccc2c(=O)[nH]1)S(=O)(=O)c1ccc2ccccc2c1 | -11.3% |
| COc1ccc2cc(/C=N/NC(=O)c3ccc(CN(c4ccc(C)c(C)c4)S(C)(=O)=O)cc3)c(Cl)nc2c1 | 20.7% |
| Cc1cc(C)n(-c2ccc(C(=O)Nc3ccc(S(=O)(=O)NCc4ccco4)cc3)cc2)n1 | 24.2% |
| COc1ccc(Cl)cc1NC(=O)CN(C)C(=O)c1ccc(COc2ccccc2)cc1 | -12.9% |
| CCOC(=O)C1=C[C@@H](CC)N(S(=O)(=O)c2ccc([N+](=O)[O-])cc2)[C@H]1c1ccccc1 | -3.27% |
| Cc1ccccc1CN1CCC(Oc2ccc(C(=O)NCc3ccccn3)cc2)CC1 | 8.1% |
| O=C(Nc1ccncc1)c1cccc(S(=O)(=O)N2CCc3ccccc32)c1 | 27.9% (active) |
| CCCCCCn1nc(C(=O)OCC(=O)c2c(N)n(C)c(=O)n(C)c2=O)c2ccccc2c1=O | -3.36% |
| O=C(CN1C(=O)COc2ccccc21)Nc1ccccc1F | 1.99% |
| COc1cccc(/C=N/NC(=O)CSc2ccccc2C)c1O | 6.05% |

| SMILES | inhibition |
| --- | --- |
| Cc1ccc(S(=O)(=O)N(C)c2ccc(C(=O)N3CCN(Cc4ccc5c(c4)OCO5)CC3)cc2)cc1 | 30% (active) |
| Cc1ccccc1C(OCC(O)CN1CCN(CCO)CC1)c1ccccc1 (stereo not given) | 3.65% |
| CC(NC(=O)COC(=O)c1cccs1)c1ccccc1 (stereo not given) | 13.6% |
| COc1ccc(OC)c(/C=N/NC(=O)c2cc3c(OC)cccc3[nH]2)c1 | -10% |
| COc1ccc(-n2cc(-c3ccccc3)c3c(N4CCOCC4)ncnc32)cc1 | -1.14% |
| COc1ccccc1CNC(=O)C(=O)NCCC1CCCCN1S(=O)(=O)c1ccc(C)cc1 (stereo not given) | 7.29% |
| CSc1ccc(CN2CCN(Cc3ccc([N+](=O)[O-])cc3)CC2)cc1 | 26.8% (active) |
| CCN(C(=O)CN1C(=O)S/C(=C\c2cccc(Cl)c2)C1=O)C1CCS(=O)(=O)C1 (stereo not given) | 4.57% |
| CCCCC(=O)NC(c1ccc(N(CC)CC)cc1)c1ccc2cccnc2c1O (stereo not given) | 63.8% (active) |
| COc1cc(/C=N/NC(=O)NC23CC4CC(CC(C4)C2)C3)ccc1OCC(N)=O | -17.2% |
| CN(Cc1cccs1)C(=O)CN1CCN(S(=O)(=O)c2ccc3c(c2)OCCCO3)CC1 | -8.72% |
| COc1ccc(-c2cc(=O)oc3c(C)c(O)c(CN(C)C)cc23)cc1 | 18.4% |
| O=C(c1cc(COc2c(F)cccc2F)on1)N1CCC(c2ccncc2)CC1 | 19.7% |
| COc1cc(/C=C/C(=O)Nc2ccc3nc4n(c(=O)c3c2)CCCC4)cc(OC)c1OC | -26.8% |
| COc1cc(C(=O)NCCOc2cc(C)ccc2C(C)C)cc(OC)c1OC | 23.8% |
| CCOC(=O)c1[nH]c(C)c(C(=O)OCc2ccc(C)cc2)c1C | 5.19% |
| COC(=O)c1ccc(C(=O)N2CCCC(Nc3ccc(F)c(F)c3)C2)cc1 (stereo not given) | -10.7% |
| CN(C)c1ccncc1C(=O)Nc1ccc(F)cc1F | -9.03% |
| CSc1sc(C(=O)NC(=O)NCc2cccnc2)c(C)c1-c1ccon1 | 1.48% |
| COc1cc(OC)c(OC)cc1/C=C1\CC(C)C/C(=C\c2cc(OC)c(OC)cc2OC)C1=O (stereo not given) | 2.73% |
